Data on 5 compounds can be found in PubChem BioAssay.

Experiment [1] can be described thus: binders of probe aFSTL3 on microarray, primary screen, stem cell growth factor project, biochemical, small-molecule microarray, fluorescence 635/667 (AID 1064).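 Further: measures binding of the biotinylated anti-FSTL3 antibody to printed compounds.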 Particulars: higher = more signal.
A short description of experiment [2]: binders from COS7 lysate, DM2A8 probe, primary screen, torsin A project, cell lysate, small-molecule microarray, fluorescence 635/667 (AID 1065). Particulars: higher = more signal, COS7 lysate expressing mutant human TOR1A.
Experiment [3] in a line: binders of probe aFGF2 on microarray, primary screen, stem cell growth factor project, biochemical, small-molecule microarray, fluorescence 635/667 (AID 1067).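 Further: measures binding of biotinylated aFGF2 protein to printed compounds on slides; z-score merges feature fluorescence and signal-to-noise across triplicate slides.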 Particulars: higher = more signal.
A short description of experiment [4]: binders of probe aFGF10 on microarray, primary screen, stem cell growth factor project, biochemical, small-molecule microarray, fluorescence 635/667 (AID 1071).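 Further: score merges 667 nm spot intensity and signal to noise from triplicate slides.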 To be noted: higher = more signal.
For experiment [5], the target named is Neurogenic locus notch homolog protein 2 (Homo sapiens) (UniProt Q04721). As to the kind of experiment: Notch2 binders on small-molecule microarrays, primary screen, biochemical, small-molecule microarray, 635 nm fluorescence, stem cell growth factors (AID 1073). Particulars: Notch2 binding, higher = more signal.
Sequence of Neurogenic locus notch homolog protein 2 (Homo sapiens) (Q04721 whole entry, looked up, canonical isoform): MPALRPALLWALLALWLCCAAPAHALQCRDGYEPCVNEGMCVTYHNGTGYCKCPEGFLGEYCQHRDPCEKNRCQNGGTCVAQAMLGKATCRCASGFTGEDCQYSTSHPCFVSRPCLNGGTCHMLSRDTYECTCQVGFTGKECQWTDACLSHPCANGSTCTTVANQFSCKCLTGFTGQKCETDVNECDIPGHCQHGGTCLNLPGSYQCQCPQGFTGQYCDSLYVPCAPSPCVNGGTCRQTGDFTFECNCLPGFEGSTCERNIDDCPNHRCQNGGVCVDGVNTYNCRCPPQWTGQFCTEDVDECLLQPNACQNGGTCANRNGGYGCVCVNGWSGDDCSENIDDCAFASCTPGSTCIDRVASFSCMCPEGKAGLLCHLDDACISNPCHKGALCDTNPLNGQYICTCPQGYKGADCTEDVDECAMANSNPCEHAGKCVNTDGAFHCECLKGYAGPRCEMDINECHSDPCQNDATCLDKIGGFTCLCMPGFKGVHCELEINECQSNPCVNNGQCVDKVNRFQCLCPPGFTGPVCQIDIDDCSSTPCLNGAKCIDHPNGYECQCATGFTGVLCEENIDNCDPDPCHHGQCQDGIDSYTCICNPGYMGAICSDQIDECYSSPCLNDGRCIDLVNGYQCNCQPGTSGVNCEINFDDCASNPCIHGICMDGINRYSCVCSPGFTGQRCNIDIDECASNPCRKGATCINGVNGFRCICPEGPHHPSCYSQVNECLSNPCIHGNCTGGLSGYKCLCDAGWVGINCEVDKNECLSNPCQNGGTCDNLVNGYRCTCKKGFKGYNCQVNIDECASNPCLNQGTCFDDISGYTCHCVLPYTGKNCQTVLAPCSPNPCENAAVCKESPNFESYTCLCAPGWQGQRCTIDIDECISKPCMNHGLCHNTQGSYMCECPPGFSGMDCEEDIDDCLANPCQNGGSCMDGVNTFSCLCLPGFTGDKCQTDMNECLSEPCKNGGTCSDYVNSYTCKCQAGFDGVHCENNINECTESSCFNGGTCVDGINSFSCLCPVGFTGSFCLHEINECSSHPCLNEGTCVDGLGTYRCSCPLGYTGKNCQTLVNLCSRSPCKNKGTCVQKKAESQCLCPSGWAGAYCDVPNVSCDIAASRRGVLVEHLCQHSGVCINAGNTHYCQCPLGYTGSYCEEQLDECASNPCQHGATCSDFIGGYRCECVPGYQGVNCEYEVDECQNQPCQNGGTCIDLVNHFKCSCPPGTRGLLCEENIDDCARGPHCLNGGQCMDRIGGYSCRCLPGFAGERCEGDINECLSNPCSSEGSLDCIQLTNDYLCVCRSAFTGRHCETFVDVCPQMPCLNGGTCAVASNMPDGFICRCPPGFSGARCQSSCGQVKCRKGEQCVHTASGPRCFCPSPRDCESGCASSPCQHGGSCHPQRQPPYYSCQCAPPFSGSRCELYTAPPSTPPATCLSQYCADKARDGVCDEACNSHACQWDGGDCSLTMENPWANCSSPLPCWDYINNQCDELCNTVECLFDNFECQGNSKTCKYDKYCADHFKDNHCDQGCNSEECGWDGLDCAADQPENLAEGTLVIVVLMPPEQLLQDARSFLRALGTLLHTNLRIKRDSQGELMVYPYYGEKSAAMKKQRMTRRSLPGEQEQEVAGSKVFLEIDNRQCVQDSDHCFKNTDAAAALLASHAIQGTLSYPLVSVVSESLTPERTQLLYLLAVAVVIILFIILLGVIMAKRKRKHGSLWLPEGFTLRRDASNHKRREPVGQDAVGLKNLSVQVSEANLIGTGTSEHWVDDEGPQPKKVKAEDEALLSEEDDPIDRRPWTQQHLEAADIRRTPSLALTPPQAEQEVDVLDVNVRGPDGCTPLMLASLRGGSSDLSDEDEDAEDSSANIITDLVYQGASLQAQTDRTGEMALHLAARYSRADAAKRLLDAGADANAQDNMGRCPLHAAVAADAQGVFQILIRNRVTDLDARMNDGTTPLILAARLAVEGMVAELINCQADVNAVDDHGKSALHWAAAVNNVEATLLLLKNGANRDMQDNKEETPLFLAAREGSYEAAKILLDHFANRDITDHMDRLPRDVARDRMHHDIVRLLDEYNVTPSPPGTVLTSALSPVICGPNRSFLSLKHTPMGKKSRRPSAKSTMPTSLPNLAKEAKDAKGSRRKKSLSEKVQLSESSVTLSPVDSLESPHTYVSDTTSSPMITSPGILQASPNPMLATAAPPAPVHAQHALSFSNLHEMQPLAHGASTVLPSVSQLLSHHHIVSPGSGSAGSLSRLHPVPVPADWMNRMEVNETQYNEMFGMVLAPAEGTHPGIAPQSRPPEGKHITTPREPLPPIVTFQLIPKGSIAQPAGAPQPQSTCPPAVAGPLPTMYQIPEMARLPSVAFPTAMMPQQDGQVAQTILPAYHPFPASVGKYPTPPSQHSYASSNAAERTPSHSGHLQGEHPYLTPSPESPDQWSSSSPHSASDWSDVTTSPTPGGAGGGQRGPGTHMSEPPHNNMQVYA
Experiment [6] deals with Pro-neuregulin-1, membrane-bound isoform (Homo sapiens) (UniProt Q02297). As to the kind of experiment: NRG1 binders on small-molecule microarrays, primary screen, psychiatric disease protein project, biochemical, small-molecule microarray, fluorescence 635/667 (AID 1075).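 Further: score combines 667 nm spot fluorescence with signal to noise.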 To be noted: NRG1 binding, 635 nm fluorescence, higher = more signal.
Sequence of Pro-neuregulin-1, membrane-bound isoform (Homo sapiens) (Q02297 whole entry, looked up, the tested form may be a part, canonical isoform): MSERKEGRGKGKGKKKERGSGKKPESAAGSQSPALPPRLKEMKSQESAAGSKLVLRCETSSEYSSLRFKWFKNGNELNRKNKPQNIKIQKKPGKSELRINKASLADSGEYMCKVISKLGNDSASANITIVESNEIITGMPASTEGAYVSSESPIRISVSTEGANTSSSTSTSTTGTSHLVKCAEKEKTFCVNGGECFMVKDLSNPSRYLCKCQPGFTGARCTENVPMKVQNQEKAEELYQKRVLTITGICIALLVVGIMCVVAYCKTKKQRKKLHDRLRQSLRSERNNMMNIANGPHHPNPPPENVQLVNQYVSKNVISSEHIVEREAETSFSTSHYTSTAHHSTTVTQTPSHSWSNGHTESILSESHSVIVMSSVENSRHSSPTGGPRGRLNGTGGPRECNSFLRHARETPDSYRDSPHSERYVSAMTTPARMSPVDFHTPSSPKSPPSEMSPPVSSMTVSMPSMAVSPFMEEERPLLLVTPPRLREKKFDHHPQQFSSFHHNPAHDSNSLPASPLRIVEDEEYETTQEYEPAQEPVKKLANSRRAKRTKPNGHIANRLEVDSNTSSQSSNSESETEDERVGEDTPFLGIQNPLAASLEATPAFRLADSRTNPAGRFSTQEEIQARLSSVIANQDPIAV
The test system of experiment [7] is Neuregulin-1 EGF-like domain. Kind of experiment: binders of neuregulin-1 EGF-like domain, primary screen, biochemical, small-molecule microarray, 635 nm fluorescence (AID 1081).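 Further: binding of the protein to compounds printed on small-molecule microarray slides.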 Particulars: small-molecule microarray binding, higher = more signal.
A short description of experiment [8]: FRG1 promoter luciferase signal modulators, primary screen, FRG1 inhibition for FSHD, cell-based, C2C12 myotubes, firefly/Renilla luciferase, luminescence (AID 1084). To be noted: higher = more signal, called active from +8 up or from −8 down.
Experiment [9] is described as follows: binders of probe aFST on microarray, primary screen, stem cell growth factor project, biochemical, small-molecule microarray, fluorescence 635/667 (AID 1086).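 Further: score merges 667 nm fluorescence with signal-to-noise of each printed compound spot.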 To be noted: higher = more signal.
Experiment [10] in a line: binders of probe aHhip on microarray, primary screen, stem cell growth factor project, biochemical, small-molecule microarray, fluorescence 635/667 (AID 1087).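 Further: score merges spot fluorescence at 667nm with spot signal to noise ratio.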 Particulars: higher = more signal.
The subject of experiment [11] is PRMT1 (protein arginine N-methyltransferase 1). As to the kind of experiment: PRMT1 binders on small-molecule microarrays, primary screen, biochemical, small-molecule microarray, 635 nm fluorescence (AID 1088).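 Further: binding of Prmt1 protein to compounds spotted on small-molecule microarray slides.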 Particulars: small-molecule microarray binding, higher = more signal.
Experiment [12] is described as follows: yeast growth modulation, basal conditions, primary screen, YJM789 clinical isolate, OD600, 24 h (AID 1089).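 Further: growth of clinical yeast isolate S. cerevisiae YJM 789 seeded 1000 cells per well; test concentration not given here.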 Particulars: S. cerevisiae YJM789 growth, higher = more signal, called active from +8 up or from −8 down.
Experiment [13] can be described thus: fission yeast growth modulation, primary screen, strain 972, OD600, 24 h, no modulator (AID 1090).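 Further: basal condition with compound alone and no growth modifier present; test concentration not given here.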 To be noted: S. pombe 972 growth, higher = more signal, called active from +8 up or from −8 down.
Experiment [14] can be described thus: S. cerevisiae growth modulation with rapamycin, primary screen, strain BY4716, OD600, 96 h (AID 1091). Further: test concentration not given here. To be noted: higher = more signal, called active from +8 up or from −8 down.
Experiment [15] concerns the target Torsin-1A-interacting protein 2 (Homo sapiens) (UniProt Q8NFQ8). As to the kind of experiment: LULL1 binders on small-molecule microarray, primary screen, cell lysate, human LULL1 lysate, 635/667 nm fluorescence (AID 1092).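 Further: probe is lysate of COS7 cells overexpressing human LULL1; score merges per-feature 667 nm fluorescence with signal-to-noise.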 To be noted: hLULL1 lysate binding, 635 nm fluorescence, higher = more signal.
Experiment [16] in a line: E. coli growth modulation, two-sided OD650, primary screen, E. coli filamentation project, strain DRC41, 24 h (AID 1093).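 Further: MC1000 strain lacking acrAB efflux and sulA so SOS filamentation is blocked; test concentration not given here.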 To be noted: OD650, 24 h, higher = more signal, called active from +8 up or from −8 down.
A short description of experiment [17]: small-molecule microarray binders of probe aLefty2, primary screen, biochemical, biotinylated probe, 635/667 nm fluorescence (AID 1094).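 Further: score merges spot fluorescence near 667 nm with spot signal-to-noise ratio.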 Particulars: higher = more signal.
Experiment [18] concerns Noggin (protein binding on small-molecule microarray). As to the kind of experiment: Noggin binders on small-molecule microarray, primary screen, biochemical, 635/667 nm fluorescence (AID 1095).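 Further: score merges 667 nm feature fluorescence with signal to noise over triplicate slides.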 Particulars: 635 nm fluorescence, higher = more signal.
The target in experiment [19] is Neurogenic locus notch homolog protein 3 (Homo sapiens) (UniProt Q9UM47). As to the kind of experiment: NOTCH3 binders on small-molecule microarray, primary screen, biochemical, 635/667 nm fluorescence (AID 1096). To be noted: NOTCH3 binding, 635 nm fluorescence, higher = more signal.
Experiment [20] is described as follows: small-molecule microarray binders of probe aEGFR, primary screen, biochemical, biotinylated probe, 635/667 nm fluorescence (AID 1097).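 Further: probe is a biotinylated anti-EGFR antibody binding compounds printed on slides; score combines fluorescence near 667 nm and signal to noise of each spot.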 Particulars: higher = more signal.

Activity calls are given as the source filed them.

Sequence of Torsin-1A-interacting protein 2 (Homo sapiens) (Q8NFQ8 whole entry, looked up): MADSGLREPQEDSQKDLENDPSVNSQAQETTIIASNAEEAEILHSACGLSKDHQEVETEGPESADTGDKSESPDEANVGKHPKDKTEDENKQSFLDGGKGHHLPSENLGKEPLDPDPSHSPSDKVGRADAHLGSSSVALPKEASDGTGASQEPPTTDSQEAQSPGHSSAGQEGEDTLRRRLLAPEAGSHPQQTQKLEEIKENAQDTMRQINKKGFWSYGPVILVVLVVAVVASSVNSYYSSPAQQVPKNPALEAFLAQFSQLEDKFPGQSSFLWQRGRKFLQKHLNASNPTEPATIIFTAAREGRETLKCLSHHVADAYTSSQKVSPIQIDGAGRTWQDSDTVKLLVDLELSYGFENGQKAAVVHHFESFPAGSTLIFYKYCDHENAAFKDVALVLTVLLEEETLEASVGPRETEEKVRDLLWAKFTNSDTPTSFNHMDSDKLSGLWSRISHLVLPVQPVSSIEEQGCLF

As for `COc1ccc([Si](C)(C)[C@H]2[C@H](CCn3cc(CCO)nn3)O[C@@]3(C(=O)N(Cc4cccc(N5C(=O)c6cccc7cccc5c67)c4)c4ccccc43)[C@@H]2C)cc1`, the composite z-score in experiment [1] was -0.201; in experiment [2], 0.603; in experiment [3], -0.105; in [4], 0.906; in [5] it was 0.45; in experiment [6], 0.772. Besides, the composite z-score in experiment [7] was 0.862; in experiment [9], 0.395; in [10], 1.55; in experiment [11], 1.46; in [15] it was 2.2; in [17], -0.288. Besides, the composite z-score in [18] was 1.03; in [19], 0.79; in experiment [20], -0.142. For the same compound, the z-score is -3.54 (inactive) in experiment [8]; 0.502 (inactive) in experiment [12]; 0.903 (inactive) in experiment [13]; 27.7 (active) in [14]; 0.921 (inactive) in experiment [16].

With `CC(C)(C)OC(=O)CC[C@@]1(C(=O)N2CCCCC2)N=C(c2ccc(OCCCO)cc2)O[C@@H]1c1ccccc1CN=[N+]=[N-]`, the composite z-score in [1] amounted to 0.165; in experiment [2], 0.159; in [3], 0.103; in [4] it was 0.355; in experiment [5], 1.65; in experiment [6], 1.98. In addition, the composite z-score in experiment [7] amounted to 1.22; in [9] it was 1.63; in experiment [10], 0.0854; in experiment [11], 1.54; in [15], 3.66; in experiment [17], 0.208. Also, the composite z-score in experiment [18] is 0.39; in experiment [19], 1.05; in [20], 0.0026. Moreover, the z-score in experiment [8] is -1.98 (inactive); in experiment [12] it was -0.492 (inactive); in experiment [13], -0.689 (inactive); in [14] it was -0.0683 (inactive); in experiment [16] it was 0.308 (inactive).

For `C=CCN1C(=O)[C@@]2(O[C@@H](CCO)[C@H]([Si](C)(C)c3ccc(OC)cc3)[C@H]2C)c2cc(NC(=O)[C@H](C)O)ccc21`, the composite z-score in experiment [1] was -0.0083; in experiment [2] it was 0.558; in experiment [3] it was -0.0243; in experiment [4], 1.03; in experiment [5], 0.503; in experiment [6], 0.915. The composite z-score in experiment [7] was 1.1; in [9], 0.005; in [10], -0.169; in [11], 1.54; in [15] it was 3.15; in experiment [17], -0.0622. Further, the composite z-score was 0.959 in [18], 0.759 in [19] and -0.0485 in experiment [20]. Besides, the z-score in experiment [8] is -0.737 (inactive); in experiment [12], 0.988 (inactive); in [13], -1.64 (inactive); in experiment [14] it was -0.0361 (inactive); in [16], 0.571 (inactive).

Turning to `C=C(/C(=C/C[C@@H](OC(=O)c1ccncc1)c1ccccc1OCCO)c1cnc2ccccc2c1)C(C)C`, the composite z-score was -0.108 in [1]; 0.707 in experiment [2]; 0.0401 in experiment [3]; 1.14 in experiment [4]; 1.5 in [5]; 1.23 in experiment [6]. Moreover, the composite z-score in experiment [7] was 1.2; in experiment [9], -0.177; in experiment [10] it was 0.144; in experiment [11], 1.54; in [15], 2.72; in experiment [17], 0.0113. Besides, the results for the composite z-score in experiment [18], in experiment [19] and in experiment [20] were 1.91, 1.07 and 0.0381, respectively. The z-score in experiment [8] is -3.75 (inactive); in [12], -24.2 (active); in [13], -20.3 (active); in experiment [14] it was -4.07 (inactive); in experiment [16], -0.0023 (inactive).

On to `CC(C)c1ccc(NN2C(C(O)c3cccs3)C=CC3C(=O)N(c4ccccc4)C(=O)C32)cc1` (stereo not given), for which the composite z-score is 0.222 in [1]; -0.14 in [2]; 0.117 in experiment [3]; 0.353 in experiment [4]; 1.66 in experiment [5]; 1.54 in experiment [6]. In addition, the composite z-score in [7] stood at 1.19; in experiment [9], 0.979; in [10], 0.122; in [11], 1.54; in [15], 3.36; in experiment [17] it was 0.453. For the same compound, the composite z-score in experiment [18] is -0.0307; in [19], 1.06; in experiment [20] it was 0.08. Further, the z-score in experiment [8] is -1.87 (inactive); in [12], 0.354 (inactive); in [13] it was 0.758 (inactive); in experiment [14], 0.331 (inactive); in experiment [16], -1.14 (inactive).
